High-throughput results deposited in PubChem BioAssay by several laboratories.
Myeloid diff 2: induction of myeloid progenitor differentiation, primary screen, cell-based, flow cytometry, MLPCN library | ER-HoxA9 myeloid progenitors, lysozyme-GFP differentiation | calls only at 10 µM | actives 1% (n = 360,000) | AID 624256, 2012;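 active = normalized GFP-positive differentiation at or above the plate's own cutoff, the solvent-only control mean plus 3 SD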;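 note: cells exposed to compound for four days before flow analysis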
Cardiac RTF inh: cardiac RTF calcium sensitivity inhibitors, primary screen, biochemical, IANBD-TnC fluorescence, EC70 calcium. Troponin I, cardiac muscle (Homo sapiens) + Troponin T, cardiac muscle (Homo sapiens) + …. IANBD-labeled cardiac RTF, Ca2+ fluorescence. inhibition, % at 7.15 µM. actives 0.12% (n = 340,000);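 active = inhibition above the mean inhibition of all tested compounds plus 3 SD, cut at about 17% in these data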;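 note: assay run at fixed EC70 calcium of 1.6 mM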
CRFBP-R2 block: antagonists of CRF-BP/CRF-R2 complex, primary screen, cell-based, HEK293, calcium dye fluorescence, uHTS. inhibition, % at 11.8 µM. actives 0.59% (n = 350,000). AID 588475, 2011. CRF-induced calcium fluorescence;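 active = inhibition of the ligand-induced calcium signal above about 50% at the single tested concentration, limit read from the data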
CRFR2-BP ag: agonists of CRF-BP/CRF-R2 complex, primary screen, cell-based, HEK293, calcium dye fluorescence, uHTS. CRF-binding protein / CRF receptor 2 complex (human). activation, % at 13.2 µM. actives 0.46% (n = 350,000). calcium dye fluorescence (FLIPR); percent of saturating CRF peptide response;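 active = activation of at least 50%, plus an integration ratio under a set limit after plate pattern correction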;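 note: plate controls were neutral control wells without compound for no effect and CRF at EC100 for full effect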
cardiac RTF act: cardiac RTF calcium sensitivity activators, primary screen, biochemical, IANBD-TnC fluorescence, EC20 calcium. IANBD-labeled TnC RTF fluorescence at EC20 calcium; 0% EC20 calcium, 100% full calcium. activation, % at 7.2 µM. actives 0.24% (n = 340,000). AID 493008, 2010;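 active = activation above the mean over all tested compounds plus 3 SD, cut at about 30% in these data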;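 note: rise in fluorescence read as greater calcium sensitivity of cardiac thin filaments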
Myeloid diff: inducers of myeloid progenitor differentiation, confirmation, cell-based, GFP/Mac1 flow cytometry, cherry pick 01 | shares compounds with Myeloid diff 2 | AID 651706, 2012 | actives 2% (n = 2,300) | ER-HoxA9 myeloid progenitors, GFP/Mac1 double-positive flow | calls only;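 active = share of green or green-and-red cells above 9 and 9% in run 1 or 4 and 3% in run 2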
GFP autofluor: counter-screen for myeloid differentiation promoters: compound fluorescence; fluorescence response, % (concentration not given with the values); actives 7.4% (n = 2,300); shares compounds with Myeloid diff 2; AID 651707; ER-HoxA9 myeloid progenitors, no estrogen, GFP autofluorescence flow cytometry; vehicle wells 0%, positive control 100%;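 active = over 5% cells positive for green fluorescent reporter, or over 2% positive for both it and APC stain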;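 note: range taken on the double positive population between DMSO and positive control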
An asterisk follows results filed as active; i = inactive; ? = inconclusive; . = not tested or not shown; + = active, no number. A selection: hits, their analogues and other compounds. The true share with any hit is near 2.2%.

SMILES	Myeloid diff 2	Cardiac RTF inh	CRFBP-R2 block	CRFR2-BP ag	cardiac RTF act	Myeloid diff	GFP autofluor
COc1cc(C(=O)Nc2ccc(S(=O)(=O)Nc3cnc4ccccc4n3)cc2)cc(OC)c1OC	i	0	7	-2	1	.	.
O=C(NC1CC2CCC1C2)c1ccco1 (stereo not drawn)	i	-5	-1	0	-1	i	0
CCCc1nc(SCC(=O)Nc2ccccc2)c2c(=O)n(C)c(=O)n(C)c2n1	i	-10	1	1	0	.	.
CCc1nc2ccc(C(=O)NCCc3ccc(OC)cc3)cc2nc1CC	i	-3	28	-1	-2	i	0
CCOC(=O)c1ccc(N=c2sc(C(=O)OC)cc(=O)n2C2CC2)cc1	i	10	-3	-1	1	i	0
O=C(c1cc2c(s1)-c1ccccc1OC2)N1CCCC1	i	-7	11	-1	0	i	0
Cc1cccc(-n2ccc(=O)c(C(=O)Nc3ccc(S(=O)(=O)Nc4onc(C)c4C)cc3)n2)c1	i	-9	-21	2	0	.	.
COc1ccc(C2N(c3ccc(C)cc3)CCN2c2ccc(C)cc2)cc1O	i	-1	-5	0	-7	i	0
COC(=O)c1ccccc1N1C(=O)C2C(C1=O)[C@H]1C=C[C@@H]2C1 (stereo partly drawn)	i	5	6	-1	4	.	.
Cc1cc(C)cc(NC(=O)C2CCCN(c3nc(C)cc(C)n3)C2)c1 (stereo not drawn)	i	-11	15	-1	0	.	.
Oc1ccc(Cl)cc1C=Nc1ccccc1Br	i	1	-2	7	-1	.	.
CCO[C@H]1OC(C(=O)O)=C[C@@H](c2ccccc2)[C@@H]1CCCO	i	-6	1	-3	-2	i	0
Cc1cc(C)c(C#N)c(SCC(O)CS(=O)(=O)Cc2ccccc2)n1 (stereo not drawn)	i	6	-8	-1	4	i	0
O=C(Nc1ccc2c(c1)OCO2)C1Cc2c(-c3ccc4c(c3)OCO4)ccnc2O1 (stereo not drawn)	i	.	.	.	.	.	.
CN1CCN(c2ccc(-c3cc(NC=O)c4ncc(-c5ccc(F)cc5)n4c3)cc2)CC1	+	.	.	.	.	i	0
O=C(CC12CC3CC(CC(C3)C1)C2)NC(Cc1ccccc1)C(=O)O (stereo not drawn)	i	-7	0	0	-2	.	.
O=C(Nc1ccccc1N1CCOCC1)c1cccc2c(Br)cccc12	+	-4	-6	4	-2	i	0
COc1cc(/C=C2/SC(=O)NC2=O)ccc1Oc1ccc([N+](=O)[O-])cc1[N+](=O)[O-]	+	5	5	1	-4	i	1
O=[N+]([O-])c1cc([N+](=O)[O-])c(Oc2cc(F)ccc2F)cc1NN1CCCCC1	i	5	-2	1	8	.	.
CCN(CC)c1ccc(/C=N/NC(=O)c2cc(C)nc3ccccc23)cc1	i	0	4	0	3	.	.
O=C(CCN1C(=O)c2ccccc2S1(=O)=O)Nc1ccc2c(c1)OCCO2	i	-7	-1	-1	3	i	0
CC(CCc1ccccc1)NC(=O)c1nnc(Cc2ccc(Cl)cc2)o1 (stereo not drawn)	i	-3	-2	-1	9	i	0
COc1ccc(-c2cccc3c2NC(=O)C3=O)cc1OC	i	-2	3	1	-1	.	.
CCOC(=O)c1ccccc1NS(=O)(=O)c1ccccc1F	+	-5	25	-2	-3	i	1
CCCCn1c(-c2ccc(C(C)(C)C)cc2)nc2cc3[nH]c(=O)c(C(C)C)nc3cc21	+	-8	-18	1	-2	i	2
SMILES	Myeloid diff 2	Cardiac RTF inh	CRFBP-R2 block	CRFR2-BP ag	cardiac RTF act	Myeloid diff	GFP autofluor
O=CNC1(c2ccccc2)CCCCC1	i	-3	9	0	-1	.	.
CCN1CCN(c2ccc(S(=O)(=O)N3CCCCC3)cc2NC(=O)c2ccccc2)CC1	i	-5	-7	0	-3	.	.
NC(Cc1ccc(Cl)cc1)c1csc(NC(=O)NCC2CCCCC2)n1 (stereo not drawn)	+	.	.	.	.	i	1
O=c1[nH][nH]c(-c2ccccc2O)c1C(C[N+](=O)[O-])c1ccc(Cl)cc1Cl (stereo not drawn)	i	4	18	1	0	i	1
O=c1[nH][nH]cc1C=Nc1ccccc1Cl	i	-11	14	-1	4	.	.
Cc1cc(Br)c(S(=O)(=O)n2nnc3ccccc32)cc1C	i	-24	-6	0	5	i	4
COc1ccc(NC(=O)CC2S/C(=N\c3nccs3)N(C)C2=O)cc1 (stereo not drawn)	i	-6	2	-2	-6	.	.
COc1cc(NC(=S)Nc2cccc(Cl)c2Cl)c(OC)cc1Cl	i	-2	-12	0	-4	.	.
Cc1ccc(S(=O)(=O)NC2CC2)cc1	i	-1	-1	0	11	.	.
Cc1cc(C)cc(OCC(=O)OC/C(O)=C(\C#N)c2nc3ccccc3[nH]2)c1	i	0	7	-1	5	.	.
COc1ccc(C2C(C(=O)Nc3cccnc3)=C(C)Nc3nc(-c4cccs4)nn32)cc1 (stereo not drawn)	i	-15	-13	-1	14	i	1
OC(c1ccccc1)(c1ccccc1)C1CCN(CCCOc2ccc3c(c2)CCCC3)CC1	+	.	.	.	.	i	0
COc1ccc(-c2cc(C(=O)N3CCN(c4ccccc4OC)CC3)no2)cc1OC	i	-10	0	-2	1	i	1
COc1ccccc1N1CCN(C(c2ccc(N(C)C)cc2)c2nnnn2CCc2ccccc2)CC1 (stereo not drawn)	+	-16	4	4	4	i	8.2*
O=[N+]([O-])c1cc(S(=O)(=O)Nc2cccc(Cl)c2)ccc1N/N=C/c1ccc(N2CCOCC2)cc1	i	-5	-13	-2	-6	.	.
c1cc(-c2nnc(-c3ccncc3)o2)ccn1	i	-7	-8	1	2	.	.
Cc1ccc(NC(=O)COC(=O)c2ccc3c(c2)OCCO3)cc1	i	-4	3	-1	2	.	.
CC(C)N(C(=O)[C@H]1C[C@H](CC(=O)NCc2cccc(C(F)(F)F)c2)C(=O)N2CCc3c([nH]c4cc(-c5ccco5)ccc34)[C@]12C)C(C)C	?	-5	-3	4	-1	i	0
CC1(C)CNC(=O)C=C(c2ccccc2)C1	+	8	25	0	-3	i	0
